For assay [1], the target named is NADPH oxidase 5 (Homo sapiens) (UniProt Q96PH1). The experiment in a line: NOX5-dependent H2O2 signal modulators, primary screen, NOX inhibitor project, cell-based, HEK293-NOX5, Amplex Red fluorescence (AID 1161). The settings on record: HEK293-NOX5, ionomycin, 45 min, higher = more signal.
A short description of assay [2]: A549 cell viability effects, profiling panel, calcein-AM fluorescence, 48 h, basal (AID 1162). Further: test concentration not given here. The settings on record: higher = more signal.
Assay [3] in a line: adipocyte viability effects, profiling panel, cell-based, 3T3-L1 adipocytes, calcein-AM fluorescence, 48 h, basal (AID 1163). Further: test concentration not given here. Conditions: 3T3-L1 adipocytes viability, higher = more signal.
The nature of assay [4]: HepG2 cell viability effects, profiling panel, calcein-AM fluorescence, 48 h, basal (AID 1164). Further: test concentration not given here. The settings on record: higher = more signal.
A short description of assay [5]: MM1S cell viability effects, profiling panel, calcein-AM fluorescence, 48 h, basal (AID 1165).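 Further: viability of MM1S multiple myeloma cells under basal unstimulated conditions; test concentration not given here.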 The settings on record: higher = more signal.
Assay [6] can be described thus: basal RPMI8226 viability, no added stimulus, profiling panel, cell-based, calcein-AM fluorescence, 48 h, PK04 Diversity Set (AID 1166).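 Further: cells grown under basal conditions without added stimulus; test concentration not given here.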 The settings on record: RPMI8226 myeloma viability, higher = more signal.
Assay [7] is described as follows: basal HepG2 mitochondrial membrane potential changes, profiling panel, cell-based, JC-1 fluorescence, 24 h, 100 nL compound (AID 1167). Further: test concentration not given here. The settings on record: higher = more signal.
The nature of assay [8]: basal 3T3-L1 adipocyte mitochondrial potential changes, profiling panel, cell-based, JC-1 fluorescence, 3T3-L1 adipocytes, 24 h, 100 nL compound (AID 1168). Further: test concentration not given here. The settings on record: JC-1 mitochondrial fluorescence, higher = more signal, called active from +8 up or from −8 down.
Assay [9] can be described thus: basal RPMI8226 mitochondrial membrane potential changes, profiling panel, cell-based, JC-1 fluorescence, 24 h, 100 nL compound (AID 1169). Further: test concentration not given here. Conditions: RPMI8226 myeloma, JC-1 mitochondrial potential fluorescence, higher = more signal.
Assay [10] can be described thus: basal MM1S mitochondrial membrane potential changes, profiling panel, cell-based, JC-1 fluorescence, 24 h, 100 nL compound (AID 1170). Further: test concentration not given here. Conditions: higher = more signal.
Assay [11] can be described thus: A549 lung cancer cell viability effects, profiling panel, resazurin fluorescence, 24 h, PK04 Diversity Set (AID 1171). Further: test concentration not given here. Conditions: higher = more signal, called active from +8 up or from −8 down. (In general: Alamar Blue is a resazurin reagent that responds to reducing activity.)
The nature of assay [12]: HepG2 liver cancer cell viability effects, profiling panel, resazurin fluorescence, 24 h, PK04 Diversity Set (AID 1172). Further: test concentration not given here. Conditions: higher = more signal.
Assay [13] can be described thus: basal S. cerevisiae growth modulation, no modifier, primary screen, OD600, strain BY4716, 24 h, basal condition (AID 1173). The settings on record: OD600, 24 h, higher = more signal, called active from +8 up or from −8 down.
The nature of assay [14]: MM1S myeloma cell viability, profiling panel, resazurin fluorescence, basal, 24 h, PK04 Diversity Set (AID 1174).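 Further: MM1S multiple myeloma cell line; test concentration not given here.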 Conditions: higher = more signal, called active from +8 up or from −8 down.
Assay [15] deals with Dihydroorotate dehydrogenase (quinone), mitochondrial (Plasmodium falciparum (isolate 3D7)) (UniProt Q08210). Kind of assay: PfDHODH enzyme inhibitors, primary screen, biochemical, C-terminal His tag, absorbance 600 nm (AID 1175).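 Further: recombinant parasite enzyme with a five histidine tag at its C terminus; test concentration not given here.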 Conditions: DCIP absorbance 600 nm, higher = more signal, called active from +8 up or from −8 down.
Dihydroorotate dehydrogenase (quinone), mitochondrial (Plasmodium falciparum (isolate 3D7)), sequence (Q08210 whole entry, looked up): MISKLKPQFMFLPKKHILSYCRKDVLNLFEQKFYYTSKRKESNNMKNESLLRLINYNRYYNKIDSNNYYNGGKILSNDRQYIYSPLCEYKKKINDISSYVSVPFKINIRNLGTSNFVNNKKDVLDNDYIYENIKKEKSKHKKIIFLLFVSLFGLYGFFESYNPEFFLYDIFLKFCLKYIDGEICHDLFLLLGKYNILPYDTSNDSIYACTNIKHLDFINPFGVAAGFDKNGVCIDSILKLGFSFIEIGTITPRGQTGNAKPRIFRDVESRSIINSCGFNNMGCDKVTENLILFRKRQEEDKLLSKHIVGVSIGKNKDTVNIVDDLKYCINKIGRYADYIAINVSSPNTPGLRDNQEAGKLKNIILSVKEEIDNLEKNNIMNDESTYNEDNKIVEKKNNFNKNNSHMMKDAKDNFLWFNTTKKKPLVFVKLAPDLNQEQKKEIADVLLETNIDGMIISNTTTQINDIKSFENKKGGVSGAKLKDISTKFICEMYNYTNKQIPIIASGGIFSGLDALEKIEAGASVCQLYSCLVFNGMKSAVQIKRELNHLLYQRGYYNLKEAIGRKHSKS
A short description of assay [16]: S. cerevisiae RM11-1a growth modifiers, primary screen, strain RM11-1a, OD600, basal, 24 h (AID 1177).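 Further: cultures grown under basal conditions with no added stressor; test concentration not given here.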 Conditions: OD600, 24 h, higher = more signal, called active from +8 up or from −8 down.
A short description of assay [17]: E. coli acrAB mutant growth effects, primary screen, E. coli filamentation inducers, strain DRC39, OD650, 24 h (AID 1178).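 Further: growth measured as culture turbidity by optical density at 650 nm; test concentration not given here.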 Conditions: higher = more signal, called active from +8 up or from −8 down.
The nature of assay [18]: E. coli acrAB mutant growth effects, primary screen, E. coli filamentation inducers, strain DRC39, OD650, 48 h (AID 1179).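 Further: screen aims at cell division blockers that make cells filament.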 Conditions: E. coli DRC39 delta-acrAB growth, higher = more signal, called active from +8 up or from −8 down.
Assay [19] can be described thus: RPMI8226 myeloma cell viability, profiling panel, resazurin fluorescence, basal, 24 h, PK04 Diversity Set (AID 1180).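 Further: RPMI8826 multiple myeloma cell line at 5000 cells per well; test concentration not given here.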 Conditions: higher = more signal.
For assay [20], the target named is E3 ubiquitin-protein ligase XIAP (Homo sapiens) (UniProt P98170). Kind of assay: XIAP binders, primary screen, biophysical, small-molecule microarray, fluorescence 635 nm (AID 1181).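 Further: score merges 667 nm emission and signal to noise over triplicate slides.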 The settings on record: small-molecule microarray binding, higher = more signal.
E3 ubiquitin-protein ligase XIAP (Homo sapiens), sequence (P98170 whole entry, looked up): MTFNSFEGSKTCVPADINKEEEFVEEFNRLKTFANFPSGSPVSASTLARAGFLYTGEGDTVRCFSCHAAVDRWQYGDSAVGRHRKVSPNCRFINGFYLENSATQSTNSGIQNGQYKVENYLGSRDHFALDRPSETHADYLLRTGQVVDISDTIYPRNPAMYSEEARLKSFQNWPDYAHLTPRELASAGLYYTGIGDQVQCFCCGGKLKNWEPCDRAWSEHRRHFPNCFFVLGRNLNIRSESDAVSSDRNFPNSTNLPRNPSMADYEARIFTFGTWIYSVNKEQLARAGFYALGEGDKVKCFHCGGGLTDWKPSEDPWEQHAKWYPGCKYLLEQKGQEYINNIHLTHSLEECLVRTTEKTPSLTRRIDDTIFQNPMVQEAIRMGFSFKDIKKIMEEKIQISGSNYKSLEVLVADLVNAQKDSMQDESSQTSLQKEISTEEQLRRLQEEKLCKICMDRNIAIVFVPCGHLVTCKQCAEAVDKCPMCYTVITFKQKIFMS

Results on 8 compounds are retold here after PubChem BioAssay.

Activity calls are given as the source filed them.

NADPH oxidase 5 (Homo sapiens), sequence (Q96PH1 whole entry, looked up): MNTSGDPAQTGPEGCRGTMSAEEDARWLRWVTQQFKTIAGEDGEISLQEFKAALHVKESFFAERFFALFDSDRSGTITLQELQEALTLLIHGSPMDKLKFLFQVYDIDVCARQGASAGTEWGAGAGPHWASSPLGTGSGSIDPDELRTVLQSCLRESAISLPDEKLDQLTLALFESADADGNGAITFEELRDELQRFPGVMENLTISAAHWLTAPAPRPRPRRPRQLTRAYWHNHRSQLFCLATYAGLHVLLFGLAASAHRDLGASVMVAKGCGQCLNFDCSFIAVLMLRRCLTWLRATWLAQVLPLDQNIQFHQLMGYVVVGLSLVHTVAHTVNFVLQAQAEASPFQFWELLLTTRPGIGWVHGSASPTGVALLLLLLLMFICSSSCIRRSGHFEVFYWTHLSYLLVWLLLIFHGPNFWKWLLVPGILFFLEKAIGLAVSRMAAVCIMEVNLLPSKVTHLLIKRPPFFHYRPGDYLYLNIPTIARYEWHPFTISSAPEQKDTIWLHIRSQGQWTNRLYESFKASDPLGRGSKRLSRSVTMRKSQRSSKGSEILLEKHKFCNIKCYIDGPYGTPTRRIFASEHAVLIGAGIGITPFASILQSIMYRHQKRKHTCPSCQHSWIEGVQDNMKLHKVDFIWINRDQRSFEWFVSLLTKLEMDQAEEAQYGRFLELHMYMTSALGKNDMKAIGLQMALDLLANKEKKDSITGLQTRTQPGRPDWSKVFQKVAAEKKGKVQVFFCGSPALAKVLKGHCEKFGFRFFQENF

In the case of `O=C(NCC(F)(F)F)[C@@H]1c2ccccc2C(=O)N(C2Cc3ccccc3C2)[C@H]1c1ccc(CO)cc1`, the z-score in [1] was -1.23; in assay [2], 2.25; in assay [3], 0.752; in [4] it was -0.016; in assay [5], 0.557; in assay [6], -1.11. For the same compound, the z-score is 3.1 in assay [7]; 0.676 (inactive) in assay [8]; 0.0903 in [9]; -0.0546 in assay [10]; 1.05 (inactive) in assay [11]; 0.983 in assay [12]. Further, the z-score was -1.06 (inactive) in assay [13]; 1.49 (inactive) in [14]; -0.763 (inactive) in assay [16]; 0.46 (inactive) in assay [17]; 0.249 (inactive) in assay [18]; 1.61 in assay [19]. Further, the composite z-score in [15] is -1.16 (inactive); in assay [20], -0.22.

In the case of `CO[C@H]1O[C@H](CO)[C@@H](OC(=O)Nc2ccccc2)[C@H](OC(=O)Nc2ccccc2-c2ccccc2)[C@@H]1OC(=O)Nc1ccccc1-c1ccccc1`, the z-score in assay [1] is 0.306; in assay [2], -1.01; in assay [3], 0.195; in [4], -1.35; in assay [5] it was -1.09; in assay [6], -1.33. Moreover, the z-score was -0.629 in assay [7]; 2.01 (inactive) in assay [8]; -0.947 in assay [9]; 0.15 in assay [10]; -2.22 (inactive) in assay [11]; -0.342 in assay [12]. Also, the z-score was -0.954 (inactive) in assay [13]; -1.15 (inactive) in assay [14]; 2.16 (inactive) in assay [16]; -0.233 (inactive) in assay [17]; -0.3 (inactive) in [18]; -0.447 in [19]. The composite z-score in assay [15] was -1.33 (inactive); in [20], -0.0988.

In the case of `CC(C)C(CO)N1C(=O)[C@@H]2C3C(=O)OCCC/C=C\[C@H]3OC23C=CCN(C(C)C)C(=O)[C@@H]13` (stereo not given in full), the z-score was 1.56 in [1]; 0.136 in assay [2]; 0.492 in assay [3]; -0.345 in assay [4]; 0.239 in assay [5]; -0.0156 in assay [6]. Also, the z-score in [7] is 0.271; in [8], -0.0599 (inactive); in assay [9], -0.524; in [10] it was 1.05; in assay [11] it was 0.735 (inactive); in assay [12], 0.997. For the same compound, the z-score in assay [13] is -0.953 (inactive); in assay [14], 0.814 (inactive); in assay [16], -1.36 (inactive); in [17] it was 1.66 (inactive); in [18], 1.26 (inactive); in [19], 1.53. Moreover, the composite z-score in assay [15] was -0.848 (inactive); in [20], -0.269.

As to `COC(=O)C(CC#Cc1ccc2c(c1)[C@]1(C(=O)N2)[C@H](C(N)=O)[C@H]2C(=O)O[C@H](c3ccccc3)[C@H](c3ccccc3)N2[C@@H]1c1ccc(O)cc1)C(=O)OC`, the z-score is 1.1 in assay [1]; 0.685 in [2]; 0.915 in assay [3]; 0.72 in [4]; 0.555 in assay [5]; -1.42 in assay [6]. For the same compound, the z-score in [7] was -2.22; in assay [8], -0.2 (inactive); in assay [9], -1.17; in [10], 1.25; in assay [11], 1.16 (inactive); in assay [12], 0.259. Moreover, the z-score in [13] was -1.26 (inactive); in assay [14], 1.52 (inactive); in assay [16], 0.208 (inactive); in assay [17], 0.105 (inactive); in [18] it was 0.572 (inactive); in [19], 1.27. For the same compound, the composite z-score is -0.0538 (inactive) in assay [15] and 0.0239 in [20].

As for `CC(C)C(=C=CC[C@H](O)c1ccc(OCCO)cc1)C[C@H](O)COCc1ccccc1`, the z-score in [1] was -1.87; in assay [2], 0.153; in assay [3], 0.475; in assay [4], -0.822; in assay [5], -3.38; in assay [6] it was -3.77. Besides, the z-score in assay [7] is 0.296; in [8] it was 0.371 (inactive); in [9], -0.625; in assay [10], -1.36; in assay [11], 0.515 (inactive); in [12], 0.657. For the same compound, the z-score in [13] was -3.15 (inactive); in assay [14] it was -1.83 (inactive); in assay [16], 1.04 (inactive); in assay [17], 1.35 (inactive); in assay [18] it was 0.883 (inactive); in assay [19] it was -0.0676. Further, the composite z-score is -1.09 (inactive) in assay [15] and -0.0233 in assay [20].

For `COCCCN1C(=O)[C@@]2(Cc3ccccc31)c1ccccc1C(=O)N(Cc1ccccc1Cl)[C@H]2c1ccc(CO)cc1`, the z-score in assay [1] was 1.65; in assay [2], 1.54; in assay [3], -0.414; in assay [4] it was 0.0836; in assay [5], 0.712; in assay [6], 0.485. Further, the z-score in [7] is 1.58; in assay [8] it was 1.33 (inactive); in [9] it was 0.15; in [10], 0.828; in assay [11], -0.306 (inactive); in [12], -0.384. Further, the z-score is -0.846 (inactive) in assay [13]; 0.686 (inactive) in assay [14]; -0.921 (inactive) in assay [16]; 0.56 (inactive) in [17]; 0.891 (inactive) in assay [18]; 0.902 in [19]. In addition, the results for the composite z-score in assay [15] and in [20] were -12.4 (active) and -0.0699, respectively.

`C=CCC(OC(C)=O)[C@@H]1[C@@H](N(Cc2cccc3ccccc23)C(=O)Cc2ccc(OC)cc2)c2cc(OCCCO)ccc2N1C(=O)Cc1ccc(OC)cc1` (stereo not given in full): the z-score in [1] is 2.4; in assay [2], 1.25; in assay [3], 1.47; in assay [4] it was 0.691; in assay [5], 1.76; in assay [6], -1.55. Further, the z-score in assay [7] was 2.38; in [8], 0.847 (inactive); in assay [9] it was -0.44; in assay [10], 0.791; in [11], 0.493 (inactive); in assay [12], -0.197. In addition, the z-score in [13] was -1.63 (inactive); in assay [14] it was 0.844 (inactive); in [16] it was -0.27 (inactive); in assay [17], 1.51 (inactive); in [18], 0.443 (inactive); in assay [19], 0.666. The values for the composite z-score in assay [15] and in [20] were 0.363 (inactive) and 0.183, respectively.

For the compound `COCCOC(=O)N1C(=O)[C@@]2(c3cc(C#CC4(O)CCCCCC4)ccc31)[C@H](c1ccc(O)cc1)N1[C@H](c3ccccc3)[C@H](c3ccccc3)OC(=O)[C@H]1[C@@H]2C(N)=O`, the z-score was 1.29 in [1]; 0.0692 in assay [2]; 1.46 in [3]; 0.638 in assay [4]; -2.22 in assay [5]; -4.23 in assay [6]. The z-score in [7] is -1.6; in assay [8] it was -0.385 (inactive); in [9], -0.735; in [10], 0.246; in [11], 0.928 (inactive); in assay [12], 0.228. Besides, the z-score in [13] was -1.38 (inactive); in [14], 0.951 (inactive); in [16], -0.95 (inactive); in [17], 0.158 (inactive); in [18], 0.155 (inactive); in assay [19], 0.778. Also, the composite z-score in assay [15] was 0.194 (inactive); in [20] it was 0.166.
